In a collection of fitness landscapes (doi:10.1016/j.celrep.2020.107928):
Whole data set: some 81,000 sequences, median “one-hybrid fitness for binding parS DNA” near -0.17, cut for the highest 2% near 0.51. Many of the other results were omitted from the sample, so the highest values are more common in it than they were.

B1: Caulobacter ParB omega fusion; a variant is named by its letters at X, in order, B8GW30 (parent)
chain: MESVVVGEPGMSEGRRGLGRGLSALLGEVDAAPAQAPGEQLGGSREAPIEILQRNPDQPRRTFREEDLEDLSNSIREKGVLQPILVRPSPDTAGEYQIVAGERAWRAAQRAGLKTVPIMVRELDDLAVLEIGIIENVQRADLNVLEEALSYKVLMEKFERTQENIAQTIGKSXSHVANXMRLLXLPDEVQSYLVSGELTAXHARAIAAAADPVALAKQIIEGGLSVRETEALARKAPNLSAGKSKGGRPPRVKDTDTQALESDLSSVLGLDVSIDHRGSTGTLTITYATLEQLDDLCNRLTRGI

Variants of: B1
Test: one-hybrid fitness for binding parS DNA (scaled: cognate 1, non-cognate 0); higher = stronger binding
Settings: with parS DNA site
Outline: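 Fitness here means the log change in variant-to-wild-type read ratio between plasmids sequenced before and after selection. That scale was set so cognate equals 1 and non-cognate equals 0. The selection was a bacterial one-hybrid screen of Caulobacter ParB libraries, four specificity codons randomised, in E. coli USO carrying a HIS3 reporter with the site 19 bp from the promoter, grown 48 hours at 37°C on M9-minus-histidine with 0.1 mM IPTG and 5 mM 3-AT.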

one-hybrid fitness for binding parS DNA, 0.601:
RGST

one-hybrid fitness for binding parS DNA, 0.936:
RNKS

one-hybrid fitness for binding parS DNA, 0.553:
RYMA

one-hybrid fitness for binding parS DNA, 0.239:
RAKH

one-hybrid fitness for binding parS DNA, 0.816:
RCKC

one-hybrid fitness for binding parS DNA, 0.545:
RYPG

one-hybrid fitness for binding parS DNA, 0.849:
RGSS

one-hybrid fitness for binding parS DNA, 0.226:
RGSY

one-hybrid fitness for binding parS DNA, 0.401:
RKEY

one-hybrid fitness for binding parS DNA, 0.431:
RQDN

one-hybrid fitness for binding parS DNA, 0.676:
RGRT

one-hybrid fitness for binding parS DNA, 1.04:
RLYS

one-hybrid fitness for binding parS DNA, 0.524:
RGIS
RGAT

one-hybrid fitness for binding parS DNA, 0.248:
RLLH

one-hybrid fitness for binding parS DNA, 0.573:
RGWS

one-hybrid fitness for binding parS DNA, 0.44:
RLLN

one-hybrid fitness for binding parS DNA, 0.674:
RNVS

one-hybrid fitness for binding parS DNA, 0.462:
RIFY

one-hybrid fitness for binding parS DNA, 1.01:
RLDS

one-hybrid fitness for binding parS DNA, 0.204:
RLHH

one-hybrid fitness for binding parS DNA, 0.574:
RMQA

one-hybrid fitness for binding parS DNA, 0.51:
RGCT

one-hybrid fitness for binding parS DNA, 0.58:
RGQT

one-hybrid fitness for binding parS DNA, 0.5:
RHQA

one-hybrid fitness for binding parS DNA, 0.555:
RSQA

one-hybrid fitness for binding parS DNA, 0.874:
RAKS

one-hybrid fitness for binding parS DNA, 0.283:
RIFK

one-hybrid fitness for binding parS DNA, 0.334:
RVIN

one-hybrid fitness for binding parS DNA, 0.349:
RTEN

one-hybrid fitness for binding parS DNA, 0.519:
RGHT

one-hybrid fitness for binding parS DNA, 0.783:
RLET

one-hybrid fitness for binding parS DNA, 0.793:
RYIG

one-hybrid fitness for binding parS DNA, 0.582:
RTMA

one-hybrid fitness for binding parS DNA, 0.576:
RSMA

one-hybrid fitness for binding parS DNA, 0.416:
RLDN

one-hybrid fitness for binding parS DNA, 0.455:
RLSN
RGFT

one-hybrid fitness for binding parS DNA, 0.586:
RGYS

one-hybrid fitness for binding parS DNA, 0.252:
RLNH

one-hybrid fitness for binding parS DNA, 0.32:
RSLM

one-hybrid fitness for binding parS DNA, 0.997:
RIAG

one-hybrid fitness for binding parS DNA, 0.297:
RNYY

one-hybrid fitness for binding parS DNA, 0.336:
RGPS

one-hybrid fitness for binding parS DNA, 0.218:
RGSN

one-hybrid fitness for binding parS DNA, 0.443:
RSKN
RLWN

one-hybrid fitness for binding parS DNA, 0.487:
RLYN

one-hybrid fitness for binding parS DNA, 0.809:
RRMA

one-hybrid fitness for binding parS DNA, 0.354:
RNKN

one-hybrid fitness for binding parS DNA, 0.943:
RSKC

one-hybrid fitness for binding parS DNA, 0.458:
RLEY

one-hybrid fitness for binding parS DNA, 0.269:
RYIN

one-hybrid fitness for binding parS DNA, 0.799:
RKET

one-hybrid fitness for binding parS DNA, 0.932:
RLNS
RGRS

one-hybrid fitness for binding parS DNA, 0.977:
RQDS

one-hybrid fitness for binding parS DNA, 0.73:
RGHS

one-hybrid fitness for binding parS DNA, 0.475:
RGYT

one-hybrid fitness for binding parS DNA, 0.986:
RAVS

one-hybrid fitness for binding parS DNA, 0.748:
RCKT

one-hybrid fitness for binding parS DNA, 0.595:
RGCS

one-hybrid fitness for binding parS DNA, 0.796:
RSKT

one-hybrid fitness for binding parS DNA, 0.978:
RIFG

one-hybrid fitness for binding parS DNA, 0.991:
RLSS

one-hybrid fitness for binding parS DNA, 0.627:
RTQA

one-hybrid fitness for binding parS DNA, 0.202:
RAVH

one-hybrid fitness for binding parS DNA, 0.653:
RSET

one-hybrid fitness for binding parS DNA, 0.937:
RAKG

one-hybrid fitness for binding parS DNA, 0.637:
RVPC

one-hybrid fitness for binding parS DNA, 0.364:
RGQA

one-hybrid fitness for binding parS DNA, 0.309:
RMEM

one-hybrid fitness for binding parS DNA, 0.846:
RVIC

one-hybrid fitness for binding parS DNA, 0.543:
RNKY

one-hybrid fitness for binding parS DNA, 0.923:
RAVG

one-hybrid fitness for binding parS DNA, 0.981:
RLGS

one-hybrid fitness for binding parS DNA, 0.308:
RGET

one-hybrid fitness for binding parS DNA, 0.709:
RIET

one-hybrid fitness for binding parS DNA, 0.616:
RLQA

one-hybrid fitness for binding parS DNA, 0.65:
RGLS

one-hybrid fitness for binding parS DNA, 0.223:
RLRH

one-hybrid fitness for binding parS DNA, 0.609:
RGNT

one-hybrid fitness for binding parS DNA, 0.219:
RNKH

one-hybrid fitness for binding parS DNA, 0.921:
RQNS

one-hybrid fitness for binding parS DNA, 0.287:
RWMA

one-hybrid fitness for binding parS DNA, 0.329:
RQNH

one-hybrid fitness for binding parS DNA, 0.733:
RGGS

one-hybrid fitness for binding parS DNA, 0.504:
RFMA

one-hybrid fitness for binding parS DNA, 0.371:
RGDT

one-hybrid fitness for binding parS DNA, 0.249:
RGQN

one-hybrid fitness for binding parS DNA, 0.875:
RLRS

one-hybrid fitness for binding parS DNA, 0.593:
RCQA

one-hybrid fitness for binding parS DNA, 0.96:
RLHS

one-hybrid fitness for binding parS DNA, 0.279:
RIAH

one-hybrid fitness for binding parS DNA, 0.655:
RFET

one-hybrid fitness for binding parS DNA, 0.75:
RTET

one-hybrid fitness for binding parS DNA, 1.05:
RLLS

one-hybrid fitness for binding parS DNA, 0.404:
RWQA

one-hybrid fitness for binding parS DNA, 1.03:
RLWS

one-hybrid fitness for binding parS DNA, 0.369:
REKT

one-hybrid fitness for binding parS DNA, ≤ 0.2:
VPIN
DWQR
RMEF
RIEF
REET
PFET
EFET
RIEK
PTPR
QSVP
AQRA
WPTL
GPKW
RKER
RTEP
RLEK
AEWH
ISIL
LPPC
TELP
PLFM
HICT
SMNV
SGQL
LYHP
DTQA
RDQA
NTQA
VRKH
GAVT
RVVL
YEHG
GAFN
CTDH
PIDR
SPPW
IYKI
NLQA
CLQA
KMPV
KSYG
MYPR
AHSN
MNDG
QPYH
TMHS
PTQT
RAVD
RAKP
TSEV
RRHL
PNHC
NLGV
RAKK
RAVR
RAVF
RAKQ
QLEL
FTDC
NTWT
RQNP
RQDP
PMTF
IRPV
WKDS
RPKC
RSKP
IDNS
QCDG
PPSE
KIGR
ANCC
HRKN
RNVY
RNVP
RNVD
QADL
QIAH
YERV
YMQL
NLRR
QKLQ
RIAP
YDMG
WYYF
GTPA
PTAE
RYIK
RYPN
RYPH
PRFW
CGQS
HFIF
GKTS
RLHP
RLRP
RLND
RLSD
QPVT
TWLF
MFNG
MAAA
NWPE
TFVS
VVQN
YPYG
IVTG
LDGI
ACHY
RLGP
RLWD
RLYD
RLGD
YVWS
YNKG
RRYE
YFLW
GWSG
SAAF
VKNG
AELV
GLPW
PMAN
YMPP
KVPK
RLDH
QGEI
TFSF
YFFS
RGWN
RGGP
RGCN
RGWD
RGGN
RGCQ
RGCD
SEDR
YADT
KCCV
VDHL
DLCC
SLAM
NYMG
RGIN
RGSD
RGIH
RGHF
TPNI
SATH
HPWF
TRNA
QQAP
AFMD
PRPT
LTYS
WIST
RGPT
RGQD
RGNF
LTFV
QTHV
HQLT
QKHC
SLYD
GLTA
CINY
YKSG
PKIS
EFPF
DVWS
NFYC
DMTG
RGHD
RGAP
RGRP
RGHH
RGYD
RGRD
NMTN
HQTD
CKKK
SMHA
LLCV
RNEW
RGLN
RGLD
GMLK
TTDG
RVPN
RVIH
RVPH
HYPN
ITNM
RSKK
RDKT
RPKT
PRHS
MIYR
VPKS
TLQM
DRMA
AYMA
DTMA
NTMA
NRMA
SYMA

one-hybrid fitness for binding parS DNA, 0.803:
RGQS

one-hybrid fitness for binding parS DNA, 0.731:
RMET

one-hybrid fitness for binding parS DNA, 0.282:
RDKC
